# Laboratory results as given in the antibiotic and cytotoxicity screens of Wong et al. (2023).
# The whole screen tested about 39,000 compounds, of which about 1,500 (3.8%) were called active. For the sample, actives were picked, then their nearest neighbours and some compounds at random.
# Test system: HSkMC (human skeletal muscle cells)
# Test: cytotoxicity call (relative viability < 0.9)
# Conditions: 10 µM
row,Structure (SMILES),cytotoxicity call
1,Cc1ccc(S(=O)(=O)Nc2ccc3c(c2)C(=O)N([C@@H](C)CO)C[C@H](C)[C@H](CN(C)Cc2ccc(C(F)(F)F)cc2)OCCCC[C@H](C)O3)cc1,inactive
2,C[C@H](CO)N1C[C@H](C)[C@@H](CN(C)S(=O)(=O)c2ccccc2)Oc2ccc(NS(=O)(=O)c3ccc(F)cc3)cc2CC1=O,inactive
3,Cn1cnc(CCNC(=O)C[C@H]2CC[C@@H]3[C@H](COC[C@H](O)CN3C(=O)Nc3ccc(C(F)(F)F)cc3)O2)c1,inactive
4,C[C@@H]1CCCCO[C@@H](CN(C)C(=O)C2CCCCC2)[C@H](C)CN([C@H](C)CO)C(=O)c2cc(NC(=O)Nc3ccc4c(c3)OCO4)ccc2O1,inactive
5,C[C@@H]1CN([C@@H](C)CO)C(=O)c2cc(NS(=O)(=O)c3cccs3)ccc2O[C@@H]1CN(C)Cc1ccncc1,inactive
6,Fc1ccccc1-c1nc2ccn(Cc3ccc(-c4ccc(C(F)(F)F)cc4C(F)(F)F)nn3)cc-2n1,active
7,CC(=O)N(C)C[C@@H]1Oc2ncc(C#C[C@@H](C)O)cc2C(=O)N([C@H](C)CO)C[C@@H]1C,inactive
8,Cc1ccc(S(=O)(=O)Nc2ccc3c(c2)C(=O)N([C@H](C)CO)C[C@H](C)[C@@H](CN(C)Cc2ccc(Cl)c(Cl)c2)OCCCC[C@H](C)O3)cc1,inactive
9,C[C@H]1CN([C@@H](C)CO)C(=O)Cc2cc(NC(=O)Nc3ccc(F)cc3)ccc2O[C@@H]1CN(C)CC1CCCCC1,inactive
10,Cc1noc(C)c1NC(=O)Nc1ccc2c(c1)C(=O)N([C@H](C)CO)C[C@H](C)[C@H](CN(C)Cc1ccncc1)OCCCC[C@H](C)O2,inactive
11,O=C(C[C@@H]1C[C@H]2c3cc(NC(=O)C4CCOCC4)ccc3O[C@H]2[C@@H](CO)O1)NCc1cc(F)ccc1F,inactive
12,COc1ccc(NC(=O)Nc2ccc3c(c2)C(=O)N([C@@H](C)CO)C[C@H](C)[C@@H](CN(C)CC2CCCCC2)O3)cc1,inactive
13,C[C@@H]1CN([C@@H](C)CO)C(=O)c2cccc(NC(=O)Nc3cccc4ccccc34)c2O[C@H]1CN(C)S(=O)(=O)c1ccc(F)cc1,inactive
14,CCOC(=O)c1c(CN2CCN(c3ccc(C)cc3)CC2)n(-c2ccccc2)c2cc(Br)c(OC)cc12,inactive
15,Cn1c(=O)c(F)c(Nc2ccc(I)cc2F)c2c(=O)n(C[C@@H](O)CO)cnc21,active
16,C[C@H]1CN([C@@H](C)CO)C(=O)Cc2cc(NS(=O)(=O)c3ccccc3)ccc2O[C@@H]1CN(C)Cc1ccc(-c2ccccc2)cc1,active
17,COC(=O)[C@H](Cc1ccc(-n2cc(-c3cccc(/C=C/C(=O)NO)c3)nn2)cc1)N1CC2=C[C@H]([C@@H](O)Cc3ccccc3)n3c(=O)n(C)c(=O)n3[C@@H]2[C@@H](C2CC2)O1,inactive
18,Cc1ccc(S(=O)(=O)N(C)C[C@@H]2Oc3ccc(NS(=O)(=O)c4cn(C)cn4)cc3CC(=O)N([C@@H](C)CO)C[C@H]2C)cc1,inactive
19,C[C@H]1CN([C@@H](C)CO)C(=O)c2cccc(NC(=O)Nc3ccc(F)cc3)c2O[C@H]1CN(C)Cc1ccc(Cl)c(Cl)c1,inactive
20,C=CCNC(=O)[C@H]1CCCN(S(C)(=O)=O)C1,inactive

row,Structure (SMILES),cytotoxicity call
1,COc1ccc(CN(C)C[C@@H]2OCCCC[C@H](C)Oc3ccc(NS(=O)(=O)c4ccc(Cl)cc4)cc3C(=O)N([C@H](C)CO)C[C@H]2C)cc1,inactive
2,O=C(C[C@@H]1C[C@H]2c3cc(NC(=O)Nc4ccccc4F)ccc3O[C@H]2[C@H](CO)O1)NCc1ccc(Oc2ccccc2)cc1,inactive
3,C[C@H](CO)N1C[C@H](C)[C@@H](CN(C)S(=O)(=O)c2cn(C)cn2)OCc2ccccc2-c2ccccc2C1=O,inactive
4,CO[C@H]1CN(C)C(=O)c2cc(NC(=O)NC3CCCCC3)ccc2OC[C@@H](C)N(CCc2ccccc2)C[C@@H]1C,active
5,CN1CCN(C(=O)C[C@H]2CC[C@@H]3[C@H](COC[C@@H](O)CN3S(=O)(=O)c3cccc(F)c3)O2)CC1,inactive
6,C[C@H]1CN([C@@H](C)CO)C(=O)c2cccc(NC(=O)Nc3ccccc3)c2O[C@@H]1CN(C)Cc1ccc(-c2ccccc2)cc1,inactive
7,NC(=O)NCC#Cc1ccc2c(c1)[C@]1(C(=O)N2)[C@H](c2ccccc2OCCO)N2[C@H](c3ccccc3)[C@H](c3ccccc3)OC(=O)[C@H]2[C@@H]1C(=O)N1CCCCCCC1,inactive
8,C[C@@H]1CN([C@@H](C)CO)C(=O)c2cc(NS(=O)(=O)c3ccccc3)ccc2O[C@@H]1CN(C)Cc1ccc(Cl)c(Cl)c1,active
9,COc1ccc(CN(C)C[C@@H]2OCCCC[C@H](C)Oc3ccc(NC(=O)CCC(F)(F)F)cc3C(=O)N([C@@H](C)CO)C[C@H]2C)cc1,inactive
10,CO[C@@H]1CN(C)C(=O)c2ccc(NC(=O)NC(C)C)cc2OC[C@@H](C)N(Cc2ccc(-c3ccccn3)cc2)C[C@@H]1C,inactive
11,C[C@@H]1CN([C@@H](C)CO)C(=O)c2cc(NS(=O)(=O)c3ccc(Cl)cc3)ccc2O[C@@H](C)CCCCO[C@H]1CN(C)C(=O)C1CCCCC1,inactive
12,COc1cc(-c2ccc(NN=C3C=Cc4c(S(=O)(=O)O)cc(S(=O)(=O)O)c(N)c4C3=O)c(OC)c2)ccc1NN=C1C=Cc2c(S(=O)(=O)O)cc(S(=O)(=O)O)c(N)c2C1=O,active
13,COc1cc(Nc2ncc3c(n2)-c2ccc(Cl)cc2C(c2c(F)cccc2OC)=NC3)ccc1C(=O)O,active
14,C[C@@H](O)[C@@H](O)[C@@H](O)C/C=N/NC(=O)c1ccc(C(=O)NO)cc1,inactive
15,COc1ccc(-c2cnc3c(c2)C(=O)N([C@H](C)CO)C[C@@H](C)[C@H](CN(C)C(=O)Cc2ccncc2)O3)cc1,inactive
16,Fc1ccc(Nc2ncnc3sc(-c4ccccc4)cc23)cc1,active
17,Cn1cc(S(=O)(=O)N2CCN(c3ccc(F)cc3)CC2)c(=O)n(C)c1=O,inactive
18,CC(=O)Nc1nnc2n1CCS2,inactive
19,C[C@H](CO)N1C[C@H](C)[C@@H](CN(C)CC2CCOCC2)Oc2cc(C#Cc3ccccc3F)ccc2S1(=O)=O,inactive
